Results from PubChem BioAssay AID1159580 (chemical genetic matrix, 2015).
Out of some 5,500 compounds screened, about 2,000 (36%) were called active. Inconclusive results (about 18%) are left out. No stated cut-off is given here; in the data, active means normalized growth mostly below about 0.91 (no sharp cut-off); inconclusive means no clear call, values can overlap the other calls; inactive means mostly above about 0.92. The list shows a part of the results.

Experiment: chemical genetic growth profiling, strain panel (AID 1159580);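 further: tested at 20 µM; growth read once vehicle control cultures reached saturation at 30 °C; 1 = growth at the plate median or of vehicle wells; lower values mean less growth of the strain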
Settings: S. cerevisiae deletion strains, growth OD
[1] = locus YAL013W, strain DEP1, active compounds read low
[2] = locus YBR229C, strain ROT2, active compounds read low
[3] = locus YDL101C, strain DUN1, active compounds read low
[4] = locus YDR150W, strain NUM1, active compounds read low
[5] = locus YEL061C, strain CIN8, active compounds read low
[6] = locus YGR078C, strain PAC10, active compounds read low
[7] = locus YHR030C, strain SLT2, active compounds read low
[8] = locus YHR087W, strain rtc3, active compounds read low
[9] = locus YJL187C, strain SWE1, active compounds read low
[10] = locus YJR043C, strain POL32, active compounds read low
[11] = locus YJR075W, strain HOC1, active compounds read low
[12] = locus YKL190W, strain CNB1, active compounds read low
[13] = locus YLR039C, strain RIC1, active compounds read low
[14] = locus YLR058C, strain SHM2 (second series), active compounds read low
[15] = locus YLR085C, strain ARP6, active compounds read low
[16] = locus YLR262C, strain YPT6, active compounds read low
[17] = locus YML094W, strain GIM5, active compounds read low
[18] = locus YMR219W, strain ESC1, active compounds read low
[19] = locus YMR263W, strain SAP30, active compounds read low
[20] = locus YNL153C, strain GIM3, active compounds read low
[21] = locus YNL298W, strain CLA4 (second series), active compounds read low
[22] = locus YNL322C, strain KRE1, active compounds read low
[23] = locus YNR030W, strain Alg12, active compounds read low
[24] = locus YPL055C, strain LGE1, active compounds read low
[25] = locus YPL241C, strain CIN2, active compounds read low
[26] = locus YPR135W, strain CTF4, active compounds read low
[27] = locus YMR307W, strain GAS1, active compounds read low

Measured: normalized growth

CN(C)c1ccc(-c2n[nH]c(=O)c3ccccc23)cc1[N+](=O)[O-]
active: [5] 0.907
inactive: [1] 0.966 | [2] 0.986 | locus YCL061C, strain MRC1, active compounds read low 0.98 | [3] 1 | [4] 0.981 | [6] 1 | [7] 0.875 | [8] 0.982 | [9] 0.978 | [10] 0.963 | [11] 0.99 | [12] 1.01 | [13] 1.09 | [14] 0.994 | [15] 0.882 | [16] 1.08 | [17] 0.891 | [18] 0.999 | [19] 0.961 | [20] 0.979 | [21] 0.891 | [22] 1.03 | [23] 0.955 | [24] 0.886 | [25] 0.96 | [26] 0.97

NC(=O)CS(=O)C(c1ccccc1)c1ccccc1 (stereo unspecified)
inactive: locus YAL021C, strain ccr4, active compounds read low 1.01 | locus YAL026C, strain drs2, active compounds read low 1.04 | locus YAL030W, strain snc1, active compounds read low 1.02 | locus YBL061C, strain skt5, active compounds read low 1.02 | locus YBR009C, strain hhf1, active compounds read low 0.976 | locus YBR023C, strain chs3, active compounds read low 1.03 | locus YBR171W, strain sec66, active compounds read low 1.02 | locus YBR231C, strain swc5, active compounds read low 1 | locus YBR279W, strain paf1, active compounds read low 1.02 | locus YCL011C, strain gbp2, active compounds read low 1.02 | locus YCL016C, strain dcc1, active compounds read low 1.04 | locus YCL069W, strain vba3, active compounds read low 0.998 | locus YCR088W, strain abp1, active compounds read low 1.01 | locus YDL005C, strain med2, active compounds read low 1.03 | locus YDL040C, strain nat1, active compounds read low 0.998 | locus YDR001C, strain nth1, active compounds read low 1 | locus YDR069C, strain doa4, active compounds read low 1.02 | locus YDR137W, strain rgp1, active compounds read low 1.05 | locus YDR159W, strain sac3, active compounds read low 0.939 | locus YDR195W, strain ref2 0.981 | locus YDR297W, strain sur2, active compounds read low 0.994 | locus YDR334W, strain swr1, active compounds read low 1 | locus YDR335W, strain msn5, active compounds read low 1.02 | locus YDR392W, strain spt3, active compounds read low 0.968 | locus YEL003W, strain gim4, active compounds read low 0.99 | locus YEL037C, strain rad23, active compounds read low 1.01 | locus YEL061C, strain CIN8 (second series), active compounds read low 1.01 | locus YER015W, strain faa2, active compounds read low 1.01 | locus YER016W, strain bim1, active compounds read low 1.02 | locus YER111C, strain swi4, active compounds read low 1.01 | locus YER155C, strain BEM2 (second series), active compounds read low 1.02 | locus YFR010W, strain ubp6, active compounds read low 0.987 | locus YGL167C, strain pmr1, active compounds read low 1 | locus YGL173C, strain kem1, active compounds read low 1 | locus YGL227W, strain vid30, active compounds read low 1.01 | locus YGL240W, strain doc1, active compounds read low 1.01 | locus YGL253W, strain hxk2, active compounds read low 1.03 | locus YHR013C, strain ard1, active compounds read low 1.05 | locus YHR027C, strain rpn1, active compounds read low 1.01 | [7] 1.04 | locus YHR079C, strain IRE1, active compounds read low 1.04 | locus YHR142W, strain chs7, active compounds read low 1.01 | locus YJL092W, strain hpr5, active compounds read low 1 | locus YJL095W, strain BCK1 (second series), active compounds read low 1.02 | locus YJL095W, strain BCK1, active compounds read low 0.996 | locus YJL115W, strain asf1, active compounds read low 1.01 | locus YJL129C, strain trk1, active compounds read low 1.04 | locus YJL154C, strain vps35, active compounds read low 1.01 | locus YJL164C, strain tpk1, active compounds read low 0.988 | locus YJL166W, strain qcr8, active compounds read low 0.982 | [9] 1.01 | locus YJR066W, strain TOR1, active compounds read low 0.977 | locus YKL160W, strain elf1, active compounds read low 1.05 | locus YKR026C, strain gcn3, active compounds read low 1.01 | locus YKR091W, strain srl3, active compounds read low 1.01 | locus YLL001W, strain dnm1, active compounds read low 0.972 | locus YLL026W, active compounds read low 1 | locus YLL041C, strain sdh2, active compounds read low 1 | locus YLR027C, strain aat2, active compounds read low 0.985 | locus YLR113W, strain HOG1, active compounds read low 0.961 | locus YLR221C, strain rsa3, active compounds read low 0.977 | locus YLR258W, strain gsy2, active compounds read low 1.03 | locus YLR262C, strain YPT6 (second series), active compounds read low 1.01 | locus YLR320W, strain mms22, active compounds read low 0.958 | locus YLR342W, strain FKS1, active compounds read low 1.02 | locus YLR357W, strain rsc2, active compounds read low 0.997 | locus YLR370C, strain arc18, active compounds read low 1.02 | locus YLR384C, strain iki3, active compounds read low 1.02 | locus YML120C, strain ndi1, active compounds read low 0.981 | locus YMR058W, strain fet3, active compounds read low 1.02 | locus YMR125W, strain sto1, active compounds read low 1.04 | locus YMR129W, active compounds read low 1.01 | locus YMR205C, strain PFK2, active compounds read low 1.01 | locus YMR231W, strain pep5, active compounds read low 0.999 | locus YNL071W, strain lat1, active compounds read low 1.02 | locus YNL183C, strain NPR1, active compounds read low 0.958 | locus YNL209W, strain ssb2, active compounds read low 1.01 | locus YNL248C, strain rpa49, active compounds read low 1.04 | locus YNL322C, strain KRE1 (second series), active compounds read low 1.02 | locus YNR049C, strain mso1, active compounds read low 1.03 | locus YOR001W, strain rrp6, active compounds read low 0.928 | locus YOR070C, strain gyp1, active compounds read low 1.01 | locus YOR080W, strain dia2, active compounds read low 1.01 | locus YOR083W, strain WHI5, active compounds read low 0.976 | locus YOR106W, strain vam3, active compounds read low 1.02 | locus YOR231W, strain MKK1, active compounds read low 1.02 | locus YOR265W, strain rbl2, active compounds read low 1.01 | locus YOR270C, strain vph1, active compounds read low 1.05 | locus YOR290C, strain snf2, active compounds read low 1.06 | locus YPL051W, strain arl3, active compounds read low 1.06 | locus YPL078C, strain atp4, active compounds read low 1.05 | locus YPL106C, strain sse1, active compounds read low 1.04 | locus YPL240C, strain hsp82, active compounds read low 1 | locus YPL256C, strain CLN2, active compounds read low 1.06

Nc1ccc(CCNc2ncnc3c2ncn3C2OC(CO)C(O)C2O)cc1 (stereo unspecified)
inactive: locus YAL040C, strain CLN3, active compounds read low 1.03 | locus YCL061C, strain MRC1 (second series), active compounds read low 0.997 | locus YDR363W, strain ESC2, active compounds read low 0.988 | locus YER002W, strain NOP16, active compounds read low 0.991 | [11] 1 | [27] 1.02 | locus YNL175C, strain NOP13, active compounds read low 0.985 | locus YNL197C, strain WHI3, active compounds read low 1.01 | locus YNL224C, strain SQS1, active compounds read low 0.977 | [22] 0.995 | locus YOR083W, strain WHI5 (second series), active compounds read low 0.995 | [24] 0.986 | [25] 0.999

OCc1nccn1Cc1ccc(Cl)cc1
inactive: [1] 1.02 | [2] 1 | [3] 1.03 | locus YDL134C, strain PPH21, active compounds read low 1.02 | [4] 1.05 | [5] 1 | [6] 1 | [8] 0.983 | [10] 1.03 | [11] 0.944 | [12] 0.999 | [13] 0.889 | [14] 0.998 | [15] 1.02 | [16] 0.849 | [17] 0.983 | [18] 1.01 | [19] 1.04 | [20] 1.02 | [21] 0.923 | [22] 1 | [23] 0.947 | [24] 1.08 | [25] 1.02 | [26] 1.03
active: [7] 0.288 | [27] 1.51 [resistant]
